Measurements from PMC7819943, “Rice protein-binding microarrays: a tool to detect cis-acting elements near promoter regions in rice”.
Whole data set: some 68,000 sequences, median “fluorescence intensity (a.u.)” near 9,100, cut for the highest 2% near 16,000. The sample holds the highest values, similar sequences and a random draw of the others, so the mix is not that of the screen.

These sequences were tested against OsWRKY34 (Oryza sativa, UniProt Q0JBA9 1-250) (assay: protein-binding microarray (RPBM); PBS, 2% BSA, 51.3 ng/ul salmon testes DNA, 50 uM zinc acetate, 200 nM TF, 25 C, 1 h; high values mean tight binding). Conditions: protein: recombinant; tags: N-terminal polyhistidine and DsRed monomer fusion (pET32a); label: CyDye5-dUTP incorporated in the synthesized complementary strand; 3' TTTTT single-stranded linker to array surface; dsDNA, one strand shown.
How it was run: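 Binding signal is defined as the fluorescence intensity of each feature in arbitrary units, read on an Axon 4000B scanner. Transcription factors with N-terminal polyhistidine and DsRed fusions came from E. coli BL21-CodonPlus and were purified on Ni–NTA. They were incubated at 200 nM for 1 h at 25 °C on a custom Agilent array that had been made double-stranded with Cy5-dUTP, with 50 µM zinc acetate present, and the array was washed.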

Chain of OsWRKY34 (Q0JBA9 entry or part of it): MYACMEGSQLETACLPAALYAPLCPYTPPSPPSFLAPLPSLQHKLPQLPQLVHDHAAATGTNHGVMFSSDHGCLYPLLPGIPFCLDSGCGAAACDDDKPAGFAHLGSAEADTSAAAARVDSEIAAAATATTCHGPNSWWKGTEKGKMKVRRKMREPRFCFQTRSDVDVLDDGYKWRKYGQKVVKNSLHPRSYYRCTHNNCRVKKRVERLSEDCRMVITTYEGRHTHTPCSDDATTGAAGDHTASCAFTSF

Row | Sequence | binding signal
1 | ATACTACCTCCGTTTTTTAATAGATGACGTCGTTGACTTTCGGAGTCACCTAGTGCAG | 14600 fluorescence intensity (a.u.)
2 | AAATTTGAAGTAGTTTGACTTTGACCAAAGTCAAAACATCCGGAGTCACCTAGTGCAG | 17600 fluorescence intensity (a.u.)
3 | TGATTTTTTTTTTGTTTCACAGTGCACAGACCAATGTTTCCGGAGTCACCTAGTGCAG | 8320 fluorescence intensity (a.u.)
4 | ATGTAAGTCATTCTAGCATTTTTTACATTCATATTGATGTCGGAGTCACCTAGTGCAG | 9380 fluorescence intensity (a.u.)
5 | GTACACCGAAAGAAACCAACTCGTGTCCATCCATCCGTCTCGGAGTCACCTAGTGCAG | 8070 fluorescence intensity (a.u.)
6 | TCCATCAGTTTTGTGAACTCTGTCTGTCACTCGCTCAGCACGGAGTCACCTAGTGCAG | 8940 fluorescence intensity (a.u.)
7 | CCCGTCTCCTCGCCTGCCGATCTCCATCCTGCTAGCAGAGCGGAGTCACCTAGTGCAG | 8930 fluorescence intensity (a.u.)
8 | GAGGACTGGGCGAAGGGGTGGAAGAAAATGTGGTTGTCGACGGAGTCACCTAGTGCAG | 8580 fluorescence intensity (a.u.)
9 | ATAATCTCCACATGCATCGTCGCTGTATTTTTTGGTTTCACGGAGTCACCTAGTGCAG | 8510 fluorescence intensity (a.u.)
10 | ATAGTTGGTGTGTTTATGTAGACTTATTCTATTTTGACGTCGGAGTCACCTAGTGCAG | 10400 fluorescence intensity (a.u.)
11 | TCCACTATGGCCATCCTGATATCTTTGATCGTCTTTTCCACGGAGTCACCTAGTGCAG | 17500 fluorescence intensity (a.u.)
12 | AGCAAATTCCTTTATGTTTTTTCTTATGTCTTCTCCAGCTCGGAGTCACCTAGTGCAG | 9040 fluorescence intensity (a.u.)
13 | TTTTTATATACCGGTAAATATCCGCTACCGTATTCGTTCCCGGAGTCACCTAGTGCAG | 10200 fluorescence intensity (a.u.)
14 | TGTTATGCAAATGTGCAAATGCAAAAGTTGGCCGCAAGAACGGAGTCACCTAGTGCAG | 17600 fluorescence intensity (a.u.)
15 | CTCTCTCACTCTTCTCCCTCTTCTCACCACCAGACGCCATCGGAGTCACCTAGTGCAG | 8850 fluorescence intensity (a.u.)
16 | ATGGGAGGTGGGTGGTACCGTGGTGGTGGTCGCAGATCTGCGGAGTCACCTAGTGCAG | 27200 fluorescence intensity (a.u.)
17 | CCGCACAATCCGCGCCGCCATCAGTTCGCTCTCGCCACCACGGAGTCACCTAGTGCAG | 9020 fluorescence intensity (a.u.)
18 | GATCATCTGTTCCACCCGCCACCCGCCACCCGCCACAATCCGGAGTCACCTAGTGCAG | 13200 fluorescence intensity (a.u.)
19 | TTACACTTTCTCCTCCATCATGCGCTCATGGCCATCCATTCGGAGTCACCTAGTGCAG | 8320 fluorescence intensity (a.u.)
20 | TTTTTATATGTTTGGTTCTTATGAGTTCCTAAGTGTGAAACGGAGTCACCTAGTGCAG | 8230 fluorescence intensity (a.u.)
21 | CCAACCGCCGCGCCGCTTCGCTGTCTTCACCGTGCCGCTCCGGAGTCACCTAGTGCAG | 8620 fluorescence intensity (a.u.)
22 | GCTACTACTGCTGCTGCTGCTACTTATCCACCGCTTTTTTCGGAGTCACCTAGTGCAG | 13600 fluorescence intensity (a.u.)
23 | TCGTTCGTTGGTTTGTTTTTTTTTTCTTTTCTCGCGTACACGGAGTCACCTAGTGCAG | 11600 fluorescence intensity (a.u.)

Row | Sequence | binding signal
24 | CGTTTCAAAATATTTAACACCGTTGACTTTTTAGTACGTGCGGAGTCACCTAGTGCAG | 31100 fluorescence intensity (a.u.)
25 | CCGCCTCCTTTGACCCTACCAAAATTTACCGTTGACCATGCGGAGTCACCTAGTGCAG | 20000 fluorescence intensity (a.u.)
26 | GTCCTTAAATATTTGACGTCGTTGACTTTTTTTAAAATATCGGAGTCACCTAGTGCAG | 20900 fluorescence intensity (a.u.)
27 | CGATTTTTATTTTTCGCCGGATGGGGTTGACTTTTTTTTACGGAGTCACCTAGTGCAG | 20900 fluorescence intensity (a.u.)
28 | TATTTGACTTCCGGCTTTTGTTTCCTTGATACTTTACTCTCGGAGTCACCTAGTGCAG | 9780 fluorescence intensity (a.u.)
29 | CTCGATTCTTCTGCAGCTGGGCGGGAGGGGAGGCGTGGCGCGGAGTCACCTAGTGCAG | 18300 fluorescence intensity (a.u.)
30 | TAGCTCGTCTACTCCTAGCTCTCTCGTCCAATCCGGCCGGCGGAGTCACCTAGTGCAG | 8680 fluorescence intensity (a.u.)
31 | GACGTGTTTGGTCTTCGGTTCGGTGGGTCTCAAGTTCTGACGGAGTCACCTAGTGCAG | 19400 fluorescence intensity (a.u.)
32 | TTCAGTTTTTGCTTGCAACGTTTGACCACTCGTCTTATTCCGGAGTCACCTAGTGCAG | 15600 fluorescence intensity (a.u.)
33 | CTAATCCTCCTGCTCCATCTCGATCCACATAACGATCCACCGGAGTCACCTAGTGCAG | 8470 fluorescence intensity (a.u.)
34 | ACGTTGTTTGTGTCACGCTTCTCAAATCCCTTGGTGTTCTCGGAGTCACCTAGTGCAG | 11700 fluorescence intensity (a.u.)
35 | CTTGGCTTGGTTTGGTTTGGTGTTTGATCACGCGGTGGTGCGGAGTCACCTAGTGCAG | 20800 fluorescence intensity (a.u.)
36 | TCCCTCCATCCCAAAATGTTATCTTTGACGTCGTTGACTTCGGAGTCACCTAGTGCAG | 10900 fluorescence intensity (a.u.)
37 | CTTTTTCCTTGCAATCGTGATTCTTTTTTTTTTCCCTTTTCGGAGTCACCTAGTGCAG | 17400 fluorescence intensity (a.u.)
38 | CTCCGCCGCCACGCTCGCCCGCTGTTTGCTCCGTCCGCAGCGGAGTCACCTAGTGCAG | 8350 fluorescence intensity (a.u.)
39 | ACTCGCGATATGCTTGTAACTTGGTTTGGTATTCCATTCTCGGAGTCACCTAGTGCAG | 9670 fluorescence intensity (a.u.)
40 | AACAATCACCTAGGCTAAATGTTACTTCCTCCGTTTCACACGGAGTCACCTAGTGCAG | 9190 fluorescence intensity (a.u.)
41 | TTTCTTTTCATATATTTTTGTTTATTTTCTCTCATTTCTCCGGAGTCACCTAGTGCAG | 11300 fluorescence intensity (a.u.)
42 | TCGGTCGGGTCGGGTCGGGTCGCGTCGCGTGGGCTGCATGCGGAGTCACCTAGTGCAG | 12200 fluorescence intensity (a.u.)
43 | CGGTTCTTGTCGTAGAAAGCTCCGTGTTATCGTTTATATTCGGAGTCACCTAGTGCAG | 8090 fluorescence intensity (a.u.)
44 | CGAGGTCGTTTGGTTTTCTTTTCCTTTTTGGTTGTGTGTTCGGAGTCACCTAGTGCAG | 9070 fluorescence intensity (a.u.)
45 | GGCGAGGCGAATGTGATGGGCTAAGTTTTGTCGTTGGCAACGGAGTCACCTAGTGCAG | 8210 fluorescence intensity (a.u.)
46 | ATATATATATATATATATATATATATATATATGTATGTATCGGAGTCACCTAGTGCAG | 10100 fluorescence intensity (a.u.)
